# GAA850 FXN act: increases GAA850 frataxin promoter reporter activity | HEK293 lucGAA850 FXN promoter luciferase reporter, 24 h; percent of 10 µM SAHA response | activation, % at 6 µM | actives 0.56% (n = 360,000) | AID 540364;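 active = activation above the average of all compounds screened plus 3 SD, cutoff fixed separately per campaign, cut at about 7.5% in these data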
# HSF1 activator: increases HSF-1 driven luciferase reporter signal | NIH3T3-HGL HSF-1 luciferase reporter, MG132, 8 h; 100% = twice DMSO control signal | activation, % at 9 µM | actives 1.7% (n = 300,000) | AID 504408;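 active = mean replicate activation of at least 50% with a set share of replicates each reaching 50%; inconclusive = only one of those two conditions met; inactive = mean below 50% and too few replicates reaching it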
# HSF1 inhib: HSF1 inhibition; NIH3T3-HGL HSE-luciferase, MG132-induced, luminescence 8 h; active compounds read low; activity change, negative = inhibition, % at 7.5 µM (by protocol); actives 0.77% (n = 300,000); AID 2098;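 active = more than half of replicate wells show activity change below -50%, luminescence cut by over half; inconclusive = some wells, but at most half, below -50%; inactive = no replicate well below -50%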;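 note: luciferase reports HSF-1 transcriptional activity via heat shock element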
# AHR activator: activates the human aryl hydrocarbon receptor; actives 2.5% (n = 320,000); AID 2796; activation, % at 5 µM; P35869; AHR-responsive luciferase reporter cells, luminescence; in the data active = activation above about 47%
# Target sequence (P35869 whole entry, looked up): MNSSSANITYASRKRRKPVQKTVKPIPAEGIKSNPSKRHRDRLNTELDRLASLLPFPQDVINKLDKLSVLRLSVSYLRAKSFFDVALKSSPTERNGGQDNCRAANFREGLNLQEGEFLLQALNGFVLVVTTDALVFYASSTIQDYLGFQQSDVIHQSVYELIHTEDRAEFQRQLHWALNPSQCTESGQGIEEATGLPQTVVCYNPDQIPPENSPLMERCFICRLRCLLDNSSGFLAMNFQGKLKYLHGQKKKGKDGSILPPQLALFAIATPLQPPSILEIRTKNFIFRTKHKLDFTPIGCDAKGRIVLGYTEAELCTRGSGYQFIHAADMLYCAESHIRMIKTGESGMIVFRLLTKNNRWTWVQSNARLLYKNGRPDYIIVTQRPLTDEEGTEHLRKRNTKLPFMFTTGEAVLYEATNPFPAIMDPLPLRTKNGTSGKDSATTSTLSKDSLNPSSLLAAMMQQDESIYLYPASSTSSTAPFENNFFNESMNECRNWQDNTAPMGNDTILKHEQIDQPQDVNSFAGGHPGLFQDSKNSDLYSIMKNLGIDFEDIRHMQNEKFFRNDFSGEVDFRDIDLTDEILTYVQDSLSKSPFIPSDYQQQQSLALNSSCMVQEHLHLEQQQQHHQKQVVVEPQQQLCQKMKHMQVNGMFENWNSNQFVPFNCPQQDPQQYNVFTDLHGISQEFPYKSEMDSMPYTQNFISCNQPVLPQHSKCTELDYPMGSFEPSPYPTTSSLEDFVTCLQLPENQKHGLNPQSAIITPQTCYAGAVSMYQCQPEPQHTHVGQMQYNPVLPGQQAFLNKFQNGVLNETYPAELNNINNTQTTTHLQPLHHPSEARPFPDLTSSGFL
# NR0B1 inh: inhibits human nuclear receptor DAX1; P51843; HEK293 Gal4-DAX1 luciferase reporter, luminescence; inhibition, % at 6.75 µM; actives 0.99% (n = 340,000);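 active = inhibition above the mean over all tested compounds plus 3 SD, cut at about 4.2% in these data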;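 note: inhibition shows as a rise in luminescence from relieved DAX1 repression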
# HSP90 refold inh: inhibitors of HSP90 luciferase refolding in rabbit reticulocyte lysate; inhibition, % at 5.6 µM; actives 0.91% (n = 290,000); luciferase refolding luminescence, 3 h; AID 1789;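 active = inhibition above the screen-wide mean plus 3 SD, computed separately per campaign, cut at about 16% in these data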;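 note: inhibitors lower the luminescence because luciferase stays unfolded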
# HSP90 confirm: confirmation of HSP90 inhibitors; shares compounds with HSP90 refold inh; rabbit reticulocyte lysate, luciferase refolding luminescence, 3 h; inhibition, % at 5.9 µM; actives 64% (n = 2,300); AID 1846; in the data active = inhibition above about 18%
# FLuc counter: blocks native firefly luciferase in HSP90 counter-screen; shares compounds with HSP90 refold inh; purified native firefly luciferase, luminescence; inhibition, % at 5.9 µM; actives 48% (n = 2,300); AID 1847;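 active = inhibition above the mean inhibition of all tested sample wells plus 3 SD, cut at about 10% in these data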
# Numbers stand for hits; . = inactive; ? = inconclusive; / = not tested or not shown. Sampled rows, rich in hits. Any-hit rate of the full collection: about 5.9%.
SMILES,GAA850 FXN act,HSF1 activator,HSF1 inhib,AHR activator,NR0B1 inh,HSP90 refold inh,HSP90 confirm,FLuc counter
C/C(=N\Nc1ccc(Cl)c(C(=O)O)c1)c1ccc[nH]1,.,.,.,.,.,35,22,.
COc1ccc(Cl)cc1NC(=O)CCc1nc(-c2ccccc2F)no1,.,68.9,.,.,.,27.1,.,.
CCOC(=O)c1c(S(=O)(=O)NCC(=O)N2CCN(c3cccc(OC)c3)CC2)c(C)n(C)c1C,.,.,.,.,.,.,/,/
CC(Oc1ccc(Br)cc1)c1nc2c3ccccc3nc(=S)n2[nH]1 (stereo not given),.,.,.,.,.,.,/,/
Cc1cc(C)n(-c2cc(N3CCOCC3)ncn2)n1,.,.,.,.,.,.,/,/
CN=c1scc(-c2ccccc2Br)n1/N=C/c1ccc[nH]1,/,.,.,.,/,61.5,72.3,70.1
CC(C)C(=O)Nc1ccc(-c2nc3ncccc3o2)cc1,.,.,.,.,.,18,25,13
Cc1cc2ccccc2n1CCNC(=O)c1ccc(Br)o1,.,.,.,.,.,17.0,.,.
COc1ccc(/C=N/NC(=O)c2ccc(COc3ccccc3Cl)o2)c(OC)c1C,.,.,.,.,.,.,/,/
COc1ccc(OC(=O)Nc2ccc([N+](=O)[O-])cc2OC)cc1,.,.,.,.,.,20.0,.,.
Cc1cc(C(=O)COC(=O)c2cc(Cl)ccc2N)c(C)n1Cc1ccco1,.,.,.,.,.,.,/,/
COc1cccc(/C=C/c2ccccn2)c1O,.,.,.,.,.,17,17,9.9
O=C1OC(c2cc(Br)c(O)c(Br)c2)c2ccccc21 (stereo not given),.,/,/,/,.,/,/,/
COc1ccc(C(=O)Nn2c(SCC(=O)NC3CCCC3)nc3ccccc3c2=O)cc1,.,.,-58,.,.,72,52,49
Cc1nc(NC(=O)c2ccccc2)sc1-c1csc(Nc2ccc(F)cc2)n1,/,.,.,.,/,44,31,.
Cc1ccc(-c2cc(C(=O)N/N=C/c3ccoc3)c3ccccc3n2)cc1,.,/,/,/,.,.,/,/
Cc1ccc2nc(Cl)c(/C=N/Nc3ccc(C(=O)O)cc3)cc2c1,.,.,.,.,.,29,18,.
Cn1c(NC(=O)C[n+]2cc(-c3ccc(F)cc3)n3c2CCC3)cc(=O)n(C)c1=O,.,.,.,.,.,.,/,/
COC(=O)c1ccc2nc(-c3ccc4c(c3)OCO4)cn2c1,.,.,.,.,.,18,73,65
Cc1ccc(NC(=O)c2ccccc2NC(=O)c2cccnc2)cc1,.,.,.,.,.,.,/,/
N#Cc1nc(-c2ccc(F)cc2)oc1N1CCC(C(N)=O)CC1,.,.,.,.,.,.,/,/
COC(=O)c1ccc(N=CC2=C(O)CC(c3ccccc3)CC2=O)cc1 (stereo not given),.,.,.,.,/,.,/,/
CC(O)CNC(=S)Nc1ccccc1 (stereo not given),.,.,.,.,.,23,.,.
CCc1ccc(S(=O)(=O)/N=C2/C=C(Sc3ncn[nH]3)C(=O)c3ccccc32)cc1,.,/,/,.,.,88,33,34
COCCn1c(C)cc(C(=O)COC(=O)C23CC4CC(CC(O)(C4)C2)C3)c1C,.,.,.,.,.,34.9,46.2,33.3
SMILES,GAA850 FXN act,HSF1 activator,HSF1 inhib,AHR activator,NR0B1 inh,HSP90 refold inh,HSP90 confirm,FLuc counter
CCOC(=O)N1CCC(N2C(=O)c3ccccc3C2Nc2ccc3c(C)cc(=O)oc3c2)CC1 (stereo not given),.,.,.,.,5.4,18,.,.
COC(=O)c1ccccc1OCCCOc1ccc(C)cc1OC,/,.,.,.,/,94,100,.
CC(C)c1nnc(NC(=O)CCC(=O)NCc2ccco2)s1,.,.,.,.,.,.,/,/
COC(=O)c1ccc(-c2nc(CN3CCCN(C(=O)c4ccco4)CC3)c(C)o2)cc1,.,.,.,.,.,25,.,.
Cc1ccc(-c2csc3ncnc(N4CCN(S(=O)(=O)c5cccs5)CC4)c23)cc1,.,/,/,.,.,/,/,/
O=C(Nc1ccc(Br)cn1)c1coc(=O)c(Br)c1,.,.,.,.,.,30,21,.
Nc1nc2ccccc2n1C(=O)c1ccccc1,.,.,.,.,.,26.6,58.5,41.8
COc1ccc(C2C(C#N)=C(C)NC3=C2C(=O)c2ccccc23)cc1 (stereo not given),.,.,.,.,.,.,/,/
CN(C)c1ccc(N=Nc2ccccc2Br)cc1,.,.,.,53.3,.,52.3,64.8,53.6
COc1ccc(OCCCC(=O)OCC(=O)NNC(=O)c2ccc([N+](=O)[O-])cc2)cc1,.,.,.,.,.,/,/,/
COc1ccc(-c2cc(=O)c3c(O)c(OC)c(O)cc3o2)cc1,.,.,.,.,.,20,46,41
CCOc1ccc(S(=O)(=O)N2CCCCC2)cc1NC(=O)C1CSC2(C)CCC(=O)N12 (stereo not given),.,.,.,.,.,/,/,/
CCOc1ccc(OCc2ccc(C(=O)N3N=C(C(F)F)CC3(O)C(F)F)o2)cc1 (stereo not given),.,.,.,.,.,28.1,.,.
CC1(C)Cc2nc3sc4c(SCC(=O)O)ncnc4c3cc2CO1,.,/,/,.,.,18.9,30.8,.
CC(=O)N1CCC(O)(c2cccc(C(F)(F)F)c2)CC1,.,.,.,.,.,.,/,/
OCCCNc1ncnc2c1ncn2[C@H]1CN(Cc2ccco2)C[C@@H](CO)O1,.,/,/,/,/,/,/,/
CCc1cc(C(=O)c2ccccc2)c(N)s1,.,.,.,.,.,21,.,.
COc1ccc(NC(=S)NNc2ccc(C(=O)O)cc2)cc1,.,.,.,.,.,21.0,41.9,38.1
CCCc1ccc(-c2ccc(/C=C/C(=O)O)cc2)nc1,.,.,.,.,.,58.6,81.7,51.3
O=C(Nc1nnc(SCC(=O)N2CCCCC2)s1)c1ccc(F)cc1F,.,.,.,.,.,51.5,.,.
CC(C)Cn1c(N)c(C(=O)COC(=O)C2Cc3ccccc3CN2S(C)(=O)=O)c(=O)n(C)c1=O (stereo not given),.,/,/,.,.,/,/,/
CC1CN(C(=O)COC(=O)c2ccc(C#N)cc2)CC(C)O1 (stereo not given),.,.,.,.,.,47.8,.,.
Cc1ccc(S(=O)(=O)N2CCOCC2)cc1C(=O)N1CCN(c2ncccn2)CC1,.,/,/,/,.,/,/,/
COc1ccc(/C=N/Nc2nc3ccccc3o2)cc1O,.,.,.,.,.,.,/,/
CCCSc1nc(SCC(=O)NCc2ccccc2)c2c3c(sc2n1)COC(C)(CC)C3 (stereo not given),.,.,.,.,.,28,.,.
Fc1ccc(CSc2ccc(-c3ccc4c(c3)OCO4)nn2)cc1,.,.,.,.,.,.,/,/
O=C(CSc1c[nH]c2ccccc12)N1CCCc2ccccc21,.,.,.,.,.,.,/,/
